Among all 320,000 compounds or so, about 9,100 (2.8%) were called active. A call without a number means that no potency is given here. Another 3% or so got no clear call; they are omitted. The call rests on the fitted dose curve; in most records, active means well fitted activation curve with a large enough effect; inconclusive means small, poorly fitted or top-dose-only effect; inactive means no such curve, though single readings can be large or run the other way. The sample as a whole holds a higher share of actives than the screen did.
Potency means the concentration at half of the fitted maximal effect.

The nature of the assay: qHTS Assay for Rab9 Promoter Activators. Further: nearly all actives have a fitted effect of over 60% in size. The conditions noted are these: Huh7 Rab9 promoter-luciferase reporter, luminescence, 24 h; series mostly up to 9.22 µM. The essentials:
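Rab9 promoter-driven luciferase in stably transfected Huh7 cells; 1500 cells/well rested 2 h, exposed to compound in DMSO for 24 h at 37 °C, 5% CO2. Luminescence read 10 min after adding luciferase reagent at ambient temperature.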
Take `CC1(NC(=O)CCS(=O)(=O)c2ccc(Cl)cc2)CCS(=O)(=O)C1` (stereo unspecified): the Potency result was “inactive”.
On the same count and under the same terms, next, `CC(C)n1ncc2c(C(=O)Nc3ccc(CC#N)cc3)cc(C3CC3)nc21`: “inactive”; `O=C(Nc1ccccc1N1CCCCC1)c1ccc2nccnc2c1`: “inactive”.
On to `CC(C)CN(C(=O)c1cccc(S(=O)(=O)N2CCCCC2)c1)C1CCS(=O)(=O)C1` (stereo unspecified), for which the Potency entry was “inactive”.
Same read-out and setting: the figure for `Cc1ccc(-n2ncc3c(Nc4cccc(C(=O)O)c4)ncnc32)cc1` is 0.355 µM (active); for `Cc1ccc(CNC(=O)CC(NC(=O)c2ccccc2)c2ccccc2)cc1` (stereo unspecified) it is “inactive”.
`NNC(=O)c1ccc(Cl)cc1Cl`: the Potency result was “inactive”.
Turning to `Cc1ccc(NC(=O)CN(C)S(=O)(=O)c2cnc[nH]2)cc1C`, the Potency result was “inactive”.
The same measure, in the same setting: the entry for `Cc1ccc(S(=O)(=O)N2CC(O)C[C@H]2C(=O)OCC(=O)Nc2ccc(N3CCOCC3)cc2)cc1C` (stereo partly specified) is “inactive”; for `Cn1c(N)c(C(=O)COC(=O)COc2ccc(Cl)cc2)c(=O)n(C)c1=O` it is “inactive”; for `COc1ccc(Cc2nnc(NC(=O)c3ccc(OC)cc3OC)s2)cc1` it is “inactive”.
On to `CN(C)S(=O)(=O)c1ccc2oc(SCC(=O)Nc3ccccc3F)nc2c1`, for which the Potency is 1.41 µM (active).
Same read-out and setting: the figure for `Cc1ccc(OCC(=O)Nc2ccc(-c3nnc(-c4ccco4)o3)cc2)cc1` is 2.82 µM (active); for `COc1ccc(OC)c(S(=O)(=O)Nc2c(C)nn(C)c2C)c1` it is “inactive”; for `Fc1ccc(COc2cccc(-c3n[nH]c(=S)o3)c2)cc1` it is “inactive”.
On the same count and under the same terms, the entry for `O=c1ccc(S(=O)(=O)N2CCCC2)cn1Cc1nc(-c2ccccc2)no1` is “inactive”; for `Cc1csc(NC(=O)C2CCN(S(=O)(=O)c3ccccc3)CC2)n1` it is “inactive”; for `COc1ccc(C(=O)Cc2cnn(-c3ccccc3)c2)c(O)c1` it is 3.16 µM (active).
Still for that read-out and setting: next, `CN(CCc1ccccn1)C1CCCN(S(=O)(=O)c2ccccc2Cl)C1` (stereo unspecified): “inactive”; `Cc1nc(Cl)cc(N/N=C/c2ccccc2)n1`: “inactive”.
With `O=C(COC(=O)CNC(=O)C1CCCCC1)Nc1cccc(F)c1`, the Potency entry is “inactive”.
Take `O=C(NC1CCCC1)c1cc(-c2ccccc2)on1`: the Potency was 2 µM (active).
On to `CC(C(=O)NC1CCCC1)N1CCN(S(=O)(=O)c2ccccc2Cl)CC1` (stereo unspecified), for which the Potency result is “inactive”.
On the same count and under the same terms, next, `O=C(Nc1ccccc1)Nc1nc2ccccc2s1`: 1.12 µM (active).
On to `CC(C)CCNC(=O)c1ccc2c(Cl)c3c(nc2c1)CCC3`, for which the Potency is 0.794 µM (active).
The same measure, in the same setting: next, `O=C(/C=C/c1cccc([N+](=O)[O-])c1)OCC(=O)N1CCOCC1`: “inactive”; `Nc1nnc(SCC(=O)NCC(=O)Nc2ccc(F)c(F)c2F)s1`: “inactive”.
Regarding `O=S(=O)(c1ccc(Cl)cc1)c1nc(-c2ccccc2F)oc1NCCN1CCOCC1`, the Potency entry was “inactive”.
Still for that read-out and setting: the figure for `CCn1nnnc1SCC(=O)c1ccc(C)cc1C` is 3.55 µM (active).
`O=C(CCc1ccccc1Cl)Nc1ccc(S(=O)(=O)Nc2nccs2)cc1`: the Potency result is “inactive”.
Still for that read-out and setting: the entry for `C[C@H](NC(=O)c1ccccc1)C(=O)OCC(=O)c1c[nH]c2ccccc12` is “inactive”; for `CC(C)C(=O)OCC(=O)Nc1ccc2c(c1)CCC2` it is “inactive”; for `CC(C)Oc1ccc(S(=O)(=O)N2CCOCC2)cc1NC(=O)C1CCCC1` it is “inactive”.
On the same count and under the same terms, next, `O=C(CSc1ncnc2sccc12)N1CCN(C(=O)c2cccs2)CC1`: “inactive”.
On the same count and under the same terms, next, `O=C(Cn1ncc(N2CCCC2)c(Br)c1=O)c1ccc(Cl)cc1`: 1.41 µM (active); `CC(C)c1nc2cc(C(=O)NC(C)c3cnn(C)c3)ccc2o1` (stereo unspecified): “inactive”.
As to `O=C(N/N=C/c1c(Cl)[nH]c2ccccc12)c1sc2ccccc2c1Cl`, the Potency entry was “inactive”.
Take `O=C(NCc1cccnc1)c1cccc(-c2cc3ccccc3oc2=O)c1`: the activation, negative = inhibition is -2.68% [at 1.84 µM] (inactive).
In the case of `O=C(N/N=C/c1ccccn1)c1cccnc1`, the Potency entry was “inactive”.
On the same count and under the same terms, the entry for `Nc1ccc(Nc2cc(O)c3ncccc3c2)cc1` is “inactive”; for `c1ccc(CN=C2Nc3ccccc3CS2)nc1` it is 0.891 µM (active); for `CC1CCCC(C)N1/N=C/c1ccccc1OC(F)F` (stereo unspecified) it is “inactive”.
On the same count and under the same terms, next, `COc1ccc(-c2nc(SCC(=O)N3CCCC3)n[nH]2)cc1`: “inactive”; `COc1cc(F)c(C2=CC(=O)CC(C)(C)C2)cc1F`: “inactive”; `O=C(CSc1nnc(CN2CCCC2)n1-c1ccc(F)cc1)c1ccc2c(c1)OCO2`: “inactive”.
The same measure, in the same setting: next, `CCOC(=O)N1CCN(Cc2nc(N)nc(Nc3ccc(C)cc3)n2)CC1`: “inactive”.
`O=C(Nc1nnc(C2CC2)s1)c1cc(Cl)sc1Cl`: the Potency result is “inactive”.
The same measure, in the same setting: next, `O=C(Nc1ccccc1F)c1ccc2c(c1)OCO2`: 2.82 µM (active); `CC(C)(C)C(=O)CSc1ccc(S(=O)(=O)N2CCCC2)cn1`: “inactive”.
As to `COC(=O)c1cc2c(N)c(C(=O)c3ccc(Cl)cc3)sc2nc1C(OC)OC`, the Potency entry is “inactive”.
Take `COc1ccc(OC)c(NC(=O)c2cnn(-c3ccccc3Cl)c2NC(=O)c2ccco2)c1`: the Potency entry was “inactive”.
Same read-out and setting: next, `COC(=O)c1ccc(/C=N\n2c(C)nnc2C)cc1`: “inactive”; `CC(=O)Nc1ccc(NC(=S)NC(=O)/C=C/c2ccccc2)cc1`: “inactive”.
For the compound `Cc1ccc(-c2nc(-c3ccncc3)no2)c(C)c1`, the Potency is 2.51 µM (active).
Same read-out and setting: next, `COc1cccc(C(=O)Nc2nnc(S(=O)(=O)N3CCCCC3)s2)c1`: “inactive”; `c1csc(-c2nc(-c3ccncc3)no2)c1`: 2.51 µM (active).
Same read-out and setting: next, `Cc1ccc(-c2noc(CSc3nnc(-c4ccncc4)n3-c3ccc(F)cc3)n2)cc1`: “inactive”; `Nn1c(SCC(=O)Nc2nccs2)nnc1-c1ccco1`: “inactive”.
Still for that read-out and setting: next, `COc1cc(C#Cc2ccc3cc(CCCO)oc(=O)c3c2)cc(OC)c1`: “inactive”; `c1ccc(-n2ncc3c2ncn2c(C4CCCCC4)nnc32)cc1`: 3.98 µM (active).
On to `CCCN(CCC)CC(O)COc1ccccc1C(=O)Nc1ccccc1` (stereo unspecified), for which the Potency entry was “inactive”.
As for `CC1CCN(c2ccc(-c3ccc(NC(=O)c4ccco4)cc3)nn2)CC1`, the Potency was 3.55 µM (active).
Same read-out and setting: next, `COc1ccc([C@H]2CC(=O)C=C(c3ccc(CO)cc3)C2)cc1`: “inactive”; `CC1CCCCC1NC(=O)COC(=O)Cc1ccc(Cl)cc1` (stereo unspecified): “inactive”.
The same measure, in the same setting: the entry for `COc1ccc(/C=C/c2nnc(NC(=O)C(C)C)s2)cc1` is “inactive”; for `CN(C(=O)CSc1nnc(-c2ccc3c(c2)OCO3)o1)C1CCS(=O)(=O)C1` (stereo unspecified) it is “inactive”.
Still for that read-out and setting: the entry for `Cc1c(CNCCc2ccccc2)c(C(=O)O)c(C)n1-c1ccccc1` is “inactive”; for `Cc1c(C(C)CCCO)oc(=O)c2c1Oc1c(C)c(C(C)C[C@@H](C)O)oc(=O)c1C2` (stereo partly specified) it is “inactive”; for `Cc1cccc(NC(=O)c2ccc3ccccc3n2)n1` it is 3.16 µM (active).
As to `Cc1ccc(Oc2cnn(-c3ccccc3)c(=O)c2Br)cc1`, the Potency entry was “inactive”.
As for `Cc1cc(=O)oc2cc(NC(=O)C(C)Oc3ccccc3)ccc12` (stereo unspecified), the Potency entry is “inactive”.
The same measure, in the same setting: the entry for `O=C(CNC(=O)OCc1ccccc1)NC1CCCCNC1=O` (stereo unspecified) is “inactive”; for `Nc1ccc(-c2sc(N)nc2-c2ccccc2)cc1` it is “inactive”; for `CCc1ccc(NC(=O)Cn2nnc(C(=O)NCc3ccc4c(c3)OCO4)c2N)cc1` it is “inactive”.
For the compound `CCN(CC(=O)Nc1ccc(OC)cc1)C(=O)c1ccc(=O)n(Cc2ccccc2)n1`, the Potency entry was “inactive”.
Same read-out and setting: next, `Cc1ccc(-n2nc(C)c(C(=O)O)c2-n2cccc2)cc1`: “inactive”; `CC(=O)Oc1ccc(-c2nc3c(C)cccc3c(=O)o2)cc1`: “inactive”; `O=C(Cn1nnc(-c2ccccc2)n1)NC(=O)NC1CCCC1`: “inactive”.
For `O=C(C[n+]1cc(Br)cc2ccccc21)c1ccc(F)cc1`, the Potency result is “inactive”.
The same measure, in the same setting: the entry for `CCc1nnc(NC(=O)CCCSc2nc3ccccc3[nH]2)s1` is “inactive”; for `CCCCn1c(N)c(N(CCC(C)C)C(=O)COC(=O)c2ccc(CC)cc2)c(=O)[nH]c1=O` it is “inactive”.
Still for that read-out and setting: the figure for `CC(=O)Nc1ccc(/C=C/C(=O)c2ccccc2)cc1` is 3.98 µM (active); for `CC(C)c1ccc(/C=C/C(=O)NNC(=O)c2cccnc2)cc1` it is “inactive”.
Still for that read-out and setting: the figure for `CC(C)C(=O)Nc1cccc(C(=O)Nc2ccc3c(c2)OCO3)c1` is 1.12 µM (active).
In the case of `CCN(CC)c1ccc(NC(=O)c2ccc(Cl)nc2)cc1`, the Potency result is “inactive”.
On the same count and under the same terms, the entry for `Cc1nnc(SCc2nc3ccccc3nc2C)s1` is “inactive”.
Still for that read-out and setting: next, `Cc1cc(C)nc(Nc2ncn[nH]2)n1`: “inactive”; `CN(CC(=O)NCc1ccc2c(c1)OCO2)CC(=O)Nc1ccc(F)c(F)c1F`: “inactive”; `Cc1ccc(S(=O)(=O)N2CCOCC2)cc1NC(=O)COC(=O)c1cnccn1`: “inactive”.
The same measure, in the same setting: next, `COC(=O)Cn1cc(C(=O)c2cccs2)c2ccccc21`: “inactive”.
Turning to `COc1ccc(CNC(=O)CN2C(=O)NC3(CCCc4sccc43)C2=O)cc1` (stereo unspecified), the Potency result was “inactive”.
On the same count and under the same terms, next, `Cc1cccc(-n2ncc(Cl)c(Cl)c2=O)c1`: “inactive”.
Still for that read-out and setting: the entry for `CCC(=O)c1ccc(OCC(=O)OCC(=O)N2CCc3ccccc3C2)cc1` is “inactive”; for `COC(=O)CNS(=O)(=O)c1ccc(OC)cc1` it is “inactive”.
As for `COc1ccc(-n2nnnc2-c2nc3ccccc3s2)cc1`, the Potency was 2.82 µM (active).
Still for that read-out and setting: next, `O=S(=O)(Nc1cc(Cl)ccc1N1CCOCC1)c1ccccc1Cl`: “inactive”; `O=C(NCCc1cccc(F)c1)C1CCCN(c2nc3ccccc3s2)C1` (stereo unspecified): “inactive”.
On the same count and under the same terms, next, `O=C(N/N=C/c1ccc2c(c1)OCO2)C(=O)N1CCCC1`: 2.82 µM (active).
Same read-out and setting: next, `CCCc1ccc(C(=O)COC(=O)CN2C(=O)NC3(CCCCC3C)C2=O)cc1` (stereo unspecified): “inactive”; `CC(C)Cc1nnc(NC(=O)CCNC(=O)c2ccccc2Cl)s1`: “inactive”.
Take `O=c1c2ccccc2ccc2ccc(P(=O)(O)O)cc12`: the Potency result is “inactive”.
The same measure, in the same setting: next, `CCC(=O)N1CCCc2ccccc21`: “inactive”; `O=C(CCc1ccccc1)Nc1ncc([N+](=O)[O-])s1`: 2.24 µM (active); `COc1ccc(CNC(=O)c2cc(=O)c3c(C)cc(C)cc3o2)cc1`: “inactive”.
The same measure, in the same setting: next, `COc1cccc(NC(=O)COC(=O)/C=C/c2ccco2)c1`: “inactive”; `O=C(Nc1ccc(Cl)cc1)Nc1nnc(/C=C/c2ccccc2)s1`: “inactive”.

(Values after PubChem BioAssay AID485297 (National Center for Advancing Translational Sciences (NCATS), 2010).)
